# Laboratory results taken from ChEMBL document CHEMBL3988442, “University of Dundee, Small-Polar-MMV Screening Library” (2021).
# Among all 66,000 compounds or so, about 960 (1.5%) showed an effect of 50% or more. Only a selection was taken, and strong results are over-represented in it overall.
# Tested on: Trypanosoma brucei
# Assay: Trypanosoma brucei 72 hour study
# Format: functional, organism-based
# Design: scale not given: in the data most compounds retested in dose-response had high values
smiles,measurement,setting,value
Cc1cc(NC(C)c2csc(C)n2)n2nc(C)c(C)c2n1 (configuration not stated),Percent Effect,"30 µM, 30.03 µM",-27.53%
CCC(C)NC(=O)c1nnn(-c2cccc3c2CCN(C)C3)c1C (configuration not stated),Percent Effect,"30 µM, 30.03 µM",31.65%
CCc1nc(NCC(=O)N2CCOCC2)c2c(n1)c(C)nn2CC,Percent Effect,"30 µM, 30.03 µM",60.24%
CCN1CCCc2cc(-c3cncn3C(C)CN3CCOCC3)ccc21.Cl (configuration not stated),Percent Effect,"30.3 µM, […]",-9.571%
CC(C)Cc1ncc2c(n1)CN(c1nccc(NC(C)C)n1)C2,Percent Effect,"30 µM, 30.03 µM",89.54%
Cc1noc(C)c1CN1CC[C@@H](OCC2CC2)[C@@H](Cc2ccccc2)C1.O=C(O)C(F)(F)F,Percent Effect,"30 µM, 30.03 µM",12.8%
FC(F)(F)c1ccc(-c2c[nH]c([C@@H]3COCCN3)n2)cc1,Percent Effect,"30 µM, 30.03 µM",11.07%
O=C(c1nc(-c2ccc3cc[nH]c3c2)no1)N1CCCC1,Percent Effect,"30 µM, 30.03 µM",53.89%
CN(Cc1ccco1)[C@@H]1CN(Cc2ccsc2)C[C@@H]2CCCO[C@@H]21.O=C(O)C(F)(F)F.O=C(O)C(F)(F)F,Percent Effect,"30 µM, 30.03 µM",27.39%
CCCc1nnc(NCCc2noc(C3CCC3)n2)o1,Percent Effect,"30 µM, 30.03 µM",-16.87%
CCOC(=O)C1(Cc2ccccc2)CCCN(Cc2nccn2CC)C1 (configuration not stated),Percent Effect,"30.3 µM, […]",95.74%
Cc1ccc(C)c(-n2cc(CN3CC[C@@H](O)C3)c(-c3ccccc3)n2)c1,Percent Effect,"30.3 µM, […]",100.3%
COCCN1CC[C@@H]2CN(Cc3nccn3C)C[C@@H]2C1.O=C(O)C(F)(F)F.O=C(O)C(F)(F)F,Percent Effect,"30 µM, 30.03 µM",27.97%
COc1cccc(S(=O)(=O)Cc2noc(CC(C)C)n2)c1,Percent Effect,"30.3 µM, […]",1.682%
O=C(Cc1ccc(F)c(F)c1)NC1COc2ccccc2C1=O (configuration not stated),Percent Effect,"30.3 µM, […]",53.93%
CCS(=O)(=O)c1ccccc1N1CCC(NC(C)=O)CC1,Percent Effect,"30 µM, 30.03 µM",4.915%
Cc1cc(C)c(-c2nc(-c3c(C)ncc4c3CCNC4)no2)o1,Percent Effect,"30 µM, 30.03 µM",-0.4206%
O=C(CCCn1ccnc1)NC1CCCN(c2ccccc2Cl)C1 (configuration not stated),Percent Effect,"30 µM, 30.03 µM",-36.7%
Cc1ccc(C(=O)N2C[C@H]3CCC[C@@]3(COc3ccccn3)C2)nc1.O=C(O)C(F)(F)F.O=C(O)C(F)(F)F,Percent Effect,"30 µM, 30.03 µM",43.42%
Cc1ccc(C(=O)N2CC(=O)N(Cc3cccs3)CC(O)C2)cc1 (configuration not stated),Percent Effect,"30.3 µM, […]",2.037%
Cl.c1cnc2c(c1)cc([C@@H]1CCCO1)n2CCN1CCOCC1,Percent Effect,"30.3 µM, […]",-1.684%
O=C(c1ccncc1)N1C[C@@H]2CC[C@H](C1)N(S(=O)(=O)c1cccnc1)C2,Percent Effect,"30 µM, 30.03 µM",-9.354%
Fc1cccc(N2CCCC3(CN(Cc4nccs4)CCO3)C2)c1.O=C(O)C(F)(F)F.O=C(O)C(F)(F)F (configuration not stated),Percent Effect,"30.3 µM, […]",9.59%
COc1c(C2CCCN2C(=O)c2ccc(O)nc2)c(C)nn1C (configuration not stated),Percent Effect,10 µM,-34.15%
COCCCN1CC2(CCN(C(=O)c3ncc(F)cc3F)CC2)CC1=O,Percent Effect,"30 µM, 30.03 µM",-16.91%
Cl.O=C(NCc1ccc(F)cc1)N1CCN(CC(O)C2CC2)CC1 (configuration not stated),Percent Effect,"30.3 µM, […]",2.371%
Cc1nc[nH]c1CN1CCc2nc3scc(C)c3c(=O)n2CC1.Cl,Percent Effect,"30.3 µM, […]",-39.02%
Fc1cccc(Oc2nccnc2C2CCN(C3CCOCC3)CC2)c1,Percent Effect,"30.3 µM, […]",-17.84%
CCn1nc(C)c(CN(CCCOC)Cc2ccccn2)c1C.O=C(O)CC(O)(CC(=O)O)C(=O)O,Percent Effect,"30.3 µM, […]",-0.7195%
Cn1cc(CN2CCC3(CC2)NC(=O)CC3c2ccncc2)cn1.O=C(O)C(F)(F)F.O=C(O)C(F)(F)F (configuration not stated),Percent Effect,"30 µM, 30.03 µM",47.38%
COc1ccc(S(=O)(=O)N2CCOC(Cn3ccnc3)C2)cc1.Cc1ccc(S(=O)(=O)O)cc1 (configuration not stated),Percent Effect,"30.3 µM, […]",-20.84%
CCc1ncc(C(=O)NCCN(C)S(C)(=O)=O)cn1,Percent Effect,"30 µM, 30.03 µM",1.892%
CN(CCNC(=O)c1cnc(-c2ccccc2)nc1)S(C)(=O)=O,Percent Effect,"30 µM, 30.03 µM",23.88%
CN(CCNC(=O)c1cnc(-c2ccncc2)nc1)S(C)(=O)=O,Percent Effect,"30 µM, 30.03 µM",61.08%
CN(C)C(=O)NCc1cc(=O)n2c(n1)CN(Cc1ccoc1)CCC2.O=C(O)C(F)(F)F,Percent Effect,"30 µM, 30.03 µM",-46.36%
Cc1nc(CN(C)C2CCN(CCn3cc(C#N)cn3)C2)no1 (configuration not stated),Percent Effect,"30.3 µM, […]",-2.287%
Cc1cccc(OCCC(=O)N(C)CC(C)C#N)c1C (configuration not stated),Percent Effect,"30 µM, 30.03 µM",9.501%
Cc1cccc(OCCC(=O)N(C)CCC#N)c1C,Percent Effect,"30 µM, 30.03 µM",43.96%
Cc1cccc(OCCC(=O)N(C)CCNS(C)(=O)=O)c1C,Percent Effect,"30 µM, 30.03 µM",57.14%
Cc1ccc(-n2cccn2)cc1S(=O)(=O)N1C[C@H](C2CC2)[C@@H](N)C1,Percent Effect,"30 µM, 30.03 µM",17.94%
Cc1ccc(-n2cccn2)cc1S(=O)(=O)N1C[C@@H]2CC[C@H](C1)N(C)C2,Percent Effect,"30 µM, 30.03 µM",75.01%
COc1ccc(-n2cccn2)cc1S(=O)(=O)N1C[C@H](C2CC2)[C@@H](N)C1,Percent Effect,"30 µM, 30.03 µM",27.88%
COc1ccc(N2Cc3nc(=O)n(C(C)C)n3C2=O)cc1,Percent Effect,"30 µM, 30.03 µM",-34%
CCN1CC2(CC1=O)CN(Cc1ccncc1)CCN(C(=O)C(C)C)C2.O=C(O)C(F)(F)F.O=C(O)C(F)(F)F (configuration not stated),Percent Effect,"30 µM, 30.03 µM",-22.83%
O=C(NCc1nnc2n1CCC2)N1CCC2(CCCCC2)CC1,Percent Effect,"30.3 µM, […]",-3.097%
O=C(NCCc1nnc2n1CCC2)N1CCC2(CCCCC2)C1,Percent Effect,"30.3 µM, […]",-13.71%
O=C(NCCc1nnc2n1CCCCC2)N1CCC2(CCCC2)CC1,Percent Effect,"30.3 µM, […]",99.8%
